Assay outcomes from PubChem BioAssay.
The list is not random: actives were taken first. Their share in the collection is about 3.5%.
BoNT-A LC inh2 – BoNT A light chain protease inhibition; multiplex microsphere protease substrate cleavage, flow cytometry; inhibition, % at 10 µM; hit rate 0.17% among 360,000; note: plate controls were buffer without enzyme for full effect and enzyme alone for no effect
BoNT-F LC inh – inhibitors of Botulinum neurotoxin F light chain protease; Multiplex microsphere protease cleavage assay, flow cytometry; inhibition, % at 10 µM; hit rate 0.22% among 360,000; AID 588497; in the data active = inhibition above about 35%, passing the limit was not always enough; inconclusive = no clear call, values can overlap the other calls; note: plate controls were buffer without enzyme for full effect and enzyme alone for no effect
Autofluor counter – compound fluorescence in toxin protease inhibitor counterscreen; compound autofluorescence counterscreen, microsphere flow cytometry; hits give high values; fluorescence intensity (no concentration beside the values); hit rate 3.1% among 360,000; AID 624483; in the data active = fluorescence intensity above about 16000; inconclusive = no clear call, values can overlap the other calls
Anthrax LF inh2 – blocks Bacillus anthracis lethal factor protease | P15917 | multiplex microsphere protease cleavage assay, LF | inhibition, % at 10 µM | hit rate 0.12% among 360,000 | AID 588501; note: plate controls were buffer without enzyme for full effect and enzyme alone for no effect
Target sequence (P15917 whole entry, looked up): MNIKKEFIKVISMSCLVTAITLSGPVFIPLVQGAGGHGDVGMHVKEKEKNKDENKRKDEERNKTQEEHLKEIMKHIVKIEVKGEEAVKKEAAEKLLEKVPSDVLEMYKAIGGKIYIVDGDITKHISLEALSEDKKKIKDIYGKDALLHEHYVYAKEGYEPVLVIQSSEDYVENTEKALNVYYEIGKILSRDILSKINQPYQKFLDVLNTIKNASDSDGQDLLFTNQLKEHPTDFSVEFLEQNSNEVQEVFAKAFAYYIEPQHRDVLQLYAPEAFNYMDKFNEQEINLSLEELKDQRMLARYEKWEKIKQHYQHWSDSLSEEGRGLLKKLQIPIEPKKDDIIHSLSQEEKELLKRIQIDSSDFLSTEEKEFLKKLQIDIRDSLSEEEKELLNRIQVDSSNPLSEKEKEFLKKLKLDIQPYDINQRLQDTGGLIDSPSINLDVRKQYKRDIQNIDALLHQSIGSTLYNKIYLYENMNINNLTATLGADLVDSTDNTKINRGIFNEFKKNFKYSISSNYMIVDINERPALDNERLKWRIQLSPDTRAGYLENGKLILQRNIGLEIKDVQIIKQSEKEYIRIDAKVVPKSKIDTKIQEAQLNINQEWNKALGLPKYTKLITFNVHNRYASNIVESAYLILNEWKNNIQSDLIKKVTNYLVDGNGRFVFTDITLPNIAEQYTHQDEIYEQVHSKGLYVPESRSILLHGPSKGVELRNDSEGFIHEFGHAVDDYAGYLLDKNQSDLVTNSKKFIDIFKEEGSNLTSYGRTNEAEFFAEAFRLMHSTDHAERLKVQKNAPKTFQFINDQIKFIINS
An asterisk follows results filed as active; u = inconclusive. Cut-off read from the data, not from the text of the source, unless noted: active = inhibition above about 30%; inconclusive = no clear call, values can overlap the other calls; inactive = below that.

SMILES	BoNT-A LC inh2	BoNT-F LC inh	Autofluor counter	Anthrax LF inh2
CCOC(=O)C1(C)CCCN(C(=O)c2ccccc2OC(F)(F)F)C1 (configuration not stated)	0	-2	3243	0
Cc1ccc(-n2ncc(C(=O)NCc3ccc4c(c3)OCO4)c2NC(=O)c2ccco2)cc1C	u	2	21894*	-4
COc1ccc(CC(Cc2ccc(OC)c(OC)c2)NC=O)cc1OC	0	-2	3429	-3
Cc1ccccc1S(=O)(=O)NC(=O)C1(C)CCN1C(=O)C(C)(C)c1ccccc1 (configuration not stated)	-1	2	3681	-8
COc1cccc(C(=O)CN2CCC(NC(=O)NC3CCCCC3)CC2)c1	-5	-12	13711	-9
CC(=O)c1cnc(N2CCCCC2)nc1C	2	4	21581*	0
CCOC(=O)c1cnn(-c2cc(C(C)(C)C)nc3c(-c4ccccc4)c(C)nn23)c1N	u	-11	26542*	-4
CCOC(=O)N1CCN(C(=O)c2cccc(-n3c(=S)[nH]c4cc(Cl)ccc4c3=O)c2)CC1	-2	-4	20777*	-2
COc1cccc(C(C(=O)NC2CCCCC2)N(C(=O)Cc2cccs2)c2ccc(-n3cnnn3)c(OC)c2)c1 (configuration not stated)	0	2	22984*	-1
CCOc1cccc(CNC2CN3CCC2CC3)c1 (configuration not stated)	u	-1	16409*	-2
Cc1cc(Oc2ccccc2)nc(SCC(=O)Nc2ccc(Cl)cc2Cl)n1	u	-11	18063*	-2
CCC(C)NCCOCCOc1ccc(Cl)cc1Br (configuration not stated)	5	35*	4372	-7
NC1=NC2(CCCCC2)N=C(Nc2ccc(F)cc2F)N1	-4	-1	24883*	0
CCN(CC)CC(=O)c1ccc(-c2ccccc2)cc1	0	2	9589	-1
COc1ccc(C2C(C#N)=C(N)Oc3cc(O)ccc32)cc1Cl (configuration not stated)	0	35*	4572	3
CC(C)C(=O)Nc1cccc(C(=O)Nc2ccccc2C(=O)O)c1	0	-1	20875*	-2
CC(C)=CCC[C@H](C)C[C@@H]1CC2=C(C(=O)OC(C)(C)O2)[C@H](c2ccc(Cl)cc2)O1	0	-2	5379	0
COc1cc(C2c3[nH]c4ccccc4c3C[C@H]3C(=O)N(C4CC4)CC(=O)N23)ccc1OC(C)C (some centres not stated)	-1	-4	3719	-5
CCOc1cc2[nH]c(=S)n(Cc3ccc(C)o3)c(=O)c2cc1OCC	u	-5	17111*	-5
Cc1c(CN2CCCCC2C)c(=O)n(-c2ccccc2)n1C (configuration not stated)	u	1	22027*	4
CSc1ccc(Cl)c(C(=O)NCCOc2ccccc2)c1	0	-2	2874	2
CC1CCN(CCCNC(=O)Cn2ncc3c([nH]c4ccccc43)c2=O)CC1	2	8	4986	-3
C=CC(=O)N(CCC)C(c1ccccc1)c1ccccc1OC (configuration not stated)	0	-2	4157	0
Cc1ccc(S(=O)(=O)O/N=C2\CCCc3ccccc32)cc1	0	-4	2791	-1
Cc1ccsc1C(=O)NCCc1nnc2ccccn12	0	-2	5016	1
SMILES	BoNT-A LC inh2	BoNT-F LC inh	Autofluor counter	Anthrax LF inh2
O=c1c2ccccc2ncn1-c1cccc(Br)c1	-2	-10	3835	0
NC(=O)c1ccsc1NC(=O)COC(=O)c1cccnc1Cl	1	3	3444	-2
c1ccc(CSc2nnnn2-c2ccccc2)cc1	-1	-6	9762	-4
Cc1cc(NC(=O)c2noc3c2CCCC3)no1	2	1	21619*	4
CC(C(=O)OCC(=O)Nc1ccccc1OC(F)F)N1C(=O)C2CC=CCC2C1=O (configuration not stated)	0	-2	3613	1
Cc1cc(S(=O)(=O)Nc2ccc3cn[nH]c3c2)c(C)cc1Cl	0	6	4317	-3
CN(c1ccccc1C(=O)O)S(C)(=O)=O	4	4	18576*	-3
CCCCn1c(SCC(=O)NNC(=O)c2ccccc2)n[nH]c1=O	5	-1	5597	-3
CCCCC(=O)Nc1ccc(C(=O)NCC(=O)OC)cc1	-1	2	22542*	0
O=C1CCCc2c1nn(-c1ccccc1)[n+]2[O-]	10	10	18962*	-16
CN(c1ccccc1C(=O)Nc1cccc(Cl)c1Cl)S(C)(=O)=O	0	0	22508*	-2
COCCn1c(SCC(=O)Nc2nnc(C)s2)nnc1-c1cc2ccccc2cc1O	0	-5	5944	-6
Cc1cc2c(s1)NC(=O)CN=C2c1cccs1	u	0	19677*	-1
Cc1ccc(N(CC(O)CN2C(=O)NC(C)(C)C2=O)S(=O)(=O)c2ccc(C)cc2)cc1 (configuration not stated)	1	-6	4407	-3
Cn1c(C(=O)N2CCN(c3nc4ccccc4s3)CC2)cc2sccc21	0	-3	19151*	-4
CCCCCCNC(=O)O[C@H]1C[C@H](C(=O)OC)[C@H](C(=O)OC)C2CN(S(=O)(=O)c3ccc(C)cc3)C[C@@]21O (some centres not stated)	0	0	3483	-6
CCn1c(SCC(=O)N2CCCC2)nnc1-c1ccc(S(=O)(=O)N2CCCCCC2)cc1	u	2	19519*	2
O=C(CN1C(=O)CC(c2ccco2)Sc2ccccc21)Nc1ccccc1F (configuration not stated)	0	-1	5725	-1
CC1(C(=O)NC2CCCCCCC2)CCC(=O)N1Cc1cccs1 (configuration not stated)	0	2	16346*	-2
O=C(Cn1c(=O)n(-c2ccccc2)c(=O)c2sccc21)N1CCCC1	-1	-4	23839*	0
Cn1c(=O)c2c(nc(Br)n2CC(=O)C23CC4CC(CC(C4)C2)C3)n(C)c1=O	0	-1	16360*	-2
Cc1c(NC(=O)c2cc(-c3ccc4c(c3)OCO4)on2)c(=O)n(-c2ccccc2)n1C	-1	-8	9741	2
CC(=O)Nc1ccc(S(=O)(=O)NCCc2ccc3c(c2)OCCO3)cc1	-1	-5	3855	-6
CC1CCCCC1NC(=O)CCCCCn1c(=S)[nH]c2ccccc2c1=O (configuration not stated)	0	-3	3412	-5
COc1ccc(OC)c(/C=N/NC(=O)C(=O)N2CCCCCC2)c1	-2	-3	6311	1
Cc1ccc(CN=c2c([N+](=O)[O-])nn(-c3ccc(Cl)cc3)n2O)cc1	1	6	3862	-10
CCN1CCN(C(c2cccs2)C(C)NC(=O)c2cccc(OC)c2)CC1 (configuration not stated)	-1	-11	5537	-9
CSc1ccc(/C=N/NC(=O)c2cccs2)cc1	0	45*	3499	u
CCC(C)Sc1nc(O)c(Cc2ccccc2)c(=O)[nH]1 (configuration not stated)	0	22	3914	-6
